# PubChem BioAssay (EPA / NIEHS)
# “And” between values parts separate entries of the source, which are not always exact repeats. Identical values can stand only once. The source made the active and inactive calls. How the source made its calls: active means hit-call score of the fitted dose curve at least 0.9, where 1 is the maximum; inactive means score below 0.9.
# Read-out: Plasminogen activator inhibitor-1 (PAI1), SERPINE1 (gene 5054)
# Experiment: BSK_hDFCGF_PAI1: BioMAP Diversity Plus: hDFCGF Assay for Plasminogen activator inhibitor-1 (PAI1) Biomarker Activity (AID 2283066)
# Conditions: primary human foreskin fibroblasts; actives raise or lower the signal
# In short: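 Fibroblasts from human foreskin were treated with test chemical. After 24 h, PAI-1 was measured by ELISA. Activity was fitted in both directions relative to DMSO.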
Compound,outcome,AC50
O=S(=O)(OCC(F)(F)F)C(F)(F)C(F)(F)C(F)(F)C(F)(F)F,inactive,–
C=CC(=O)OCC(F)(F)C(F)(F)C(F)(F)C(F)(F)C(F)(F)C(F)(F)C(F)(F)C(F)F,inactive,–
NS(=O)(=O)C(F)(F)C(F)(F)C(F)(F)C(F)(F)C(F)(F)C(F)(F)F,inactive,–
CC(C)CCCC(C)CCO (stereo unspecified),inactive,–
CCN(CC)c1ccc(C=O)cc1,inactive,–
O=C=Nc1cccc2c(N=C=O)cccc12,inactive,–
C=CC(=O)OCCC(F)(F)C(F)(F)C(F)(F)C(F)(F)F,inactive,–
OCCCCC(F)(F)C(F)(F)C(F)(F)C(F)(F)F,inactive,–
O=C(O)CCC(F)(F)C(F)(F)C(F)(F)C(F)(F)C(F)(F)C(F)(F)C(F)(F)F,inactive,–
CCN(CC)c1ccc(N=Nc2ccccc2)cc1,inactive,–
O=S(=O)(Cl)C(F)(F)C(F)(F)C(F)(F)C(F)(F)C(F)(F)C(F)(F)C(F)(F)C(F)(F)F,inactive,–
O=C(Cl)C(F)(F)C(F)(F)C(F)(F)C(F)(F)C(F)(F)C(F)(F)F,inactive,–
Cc1cc(O)c(C(C)(C)C)cc1C(C)(C)C,–,4.51 µM (active)
FC(F)(F)C(F)(F)C(F)(F)CC1CO1 (stereo unspecified),inactive,–
O=C(O)C(F)(F)C(F)(F)C(F)(F)C(=O)O,inactive,–
Cc1cnccn1,inactive,–
CN(C(=O)C(F)(F)C(F)(F)C(F)(F)F)[Si](C)(C)C,inactive,–

Compound,outcome,AC50
Brc1nc2ccccc2s1,inactive,–
CCN(CC)c1ccc2c(c1)Oc1cc(N(CC)CC)ccc1C21OC(=O)c2ccccc21,inactive,–
NC(O)(C(F)(F)F)C(F)(F)F,inactive,–
O=C(O)C(F)(F)OC(F)(F)C(F)(F)OC(F)(F)C(F)(F)OC(F)(F)F,inactive,–
O=C(O)C(F)(F)C(F)(F)C(F)(F)C(F)(F)C(F)(F)C(F)(F)C(F)F,inactive,–
NC(=O)C(F)(F)C(F)(F)C(F)(F)C(F)F,inactive,–
OC(O)C(F)(F)C(F)(F)F,inactive,–
COC(F)(C(F)F)C(F)(F)F (stereo unspecified),inactive,–
Cc1ccc(O)c(-n2nc3ccccc3n2)c1,inactive,–
CCN=C1C=CC(=C(c2ccc(N(CC)CC)cc2)c2ccc(N(CC)CC)cc2)c2ccccc21,–,1.31 µM (active) and 1.23 µM (active)
NC(=O)C(F)(F)C(F)(F)C(F)(F)C(F)(F)C(F)(F)C(F)(F)C(F)(F)F,inactive,–
FC(F)(F)C(F)(F)C(F)(F)C(F)(F)C(F)(F)C(F)(F)C(F)(F)CCI,inactive,–
Cc1ccc(S(=O)(=O)C(I)I)cc1,–,2.41 µM (active)
OCCCC(F)(F)C(F)(F)C(F)(F)C(F)(F)C(F)(F)C(F)(F)C(F)(F)C(F)(F)F,–,6.66 µM (active) and 5.89 µM (active)
NC(=O)C(F)(F)C(F)(F)C(F)(F)C(F)(F)C(N)=O,inactive,–
O=C(O)CCC(F)(F)C(F)(F)C(F)(F)F,inactive,–

# Read-out: Intercellular Adhesion Molecule 1 (ICAM1), ICAM1 (gene 3383)
# Experiment: BSK_KF3CT_ICAM1: BioMAP Diversity Plus: KF3CT Assay for Intercellular Adhesion Molecule 1 (ICAM1) Biomarker Activity (AID 2283067)
# Conditions: primary human keratinocytes with fibroblasts; actives raise or lower the signal
# In short: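 Human keratinocyte–foreskin fibroblast co-culture was treated for 24 h. Cell-surface ICAM-1 was quantified by ELISA, fitted bidirectionally relative to DMSO. Cytotoxicity was checked in parallel cultures by SRB total-protein staining.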
Compound,outcome,AC50
O=S(=O)(OCC(F)(F)F)C(F)(F)C(F)(F)C(F)(F)C(F)(F)F,inactive,–
C=CC(=O)OCC(F)(F)C(F)(F)C(F)(F)C(F)(F)C(F)(F)C(F)(F)C(F)(F)C(F)F,inactive,–
NS(=O)(=O)C(F)(F)C(F)(F)C(F)(F)C(F)(F)C(F)(F)C(F)(F)F,inactive,–
CC(C)CCCC(C)CCO (stereo unspecified),–,36.5 µM (active)
CCN(CC)c1ccc(C=O)cc1,inactive,–
O=C=Nc1cccc2c(N=C=O)cccc12,inactive,–
C=CC(=O)OCCC(F)(F)C(F)(F)C(F)(F)C(F)(F)F,inactive,–
OCCCCC(F)(F)C(F)(F)C(F)(F)C(F)(F)F,inactive,–
O=C(O)CCC(F)(F)C(F)(F)C(F)(F)C(F)(F)C(F)(F)C(F)(F)C(F)(F)F,inactive,–
CCN(CC)c1ccc(N=Nc2ccccc2)cc1,inactive,–
O=S(=O)(Cl)C(F)(F)C(F)(F)C(F)(F)C(F)(F)C(F)(F)C(F)(F)C(F)(F)C(F)(F)F,inactive,–
O=C(Cl)C(F)(F)C(F)(F)C(F)(F)C(F)(F)C(F)(F)C(F)(F)F,inactive,–
Cc1cc(O)c(C(C)(C)C)cc1C(C)(C)C,–,2.89 µM (active)
FC(F)(F)C(F)(F)C(F)(F)CC1CO1 (stereo unspecified),inactive,–
O=C(O)C(F)(F)C(F)(F)C(F)(F)C(=O)O,inactive,–
Cc1cnccn1,inactive,–
CN(C(=O)C(F)(F)C(F)(F)C(F)(F)F)[Si](C)(C)C,inactive,–

Compound,outcome,AC50
Brc1nc2ccccc2s1,inactive,–
CCN(CC)c1ccc2c(c1)Oc1cc(N(CC)CC)ccc1C21OC(=O)c2ccccc21,inactive,–
NC(O)(C(F)(F)F)C(F)(F)F,inactive,–
O=C(O)C(F)(F)OC(F)(F)C(F)(F)OC(F)(F)C(F)(F)OC(F)(F)F,inactive,–
O=C(O)C(F)(F)C(F)(F)C(F)(F)C(F)(F)C(F)(F)C(F)(F)C(F)F,inactive,–
NC(=O)C(F)(F)C(F)(F)C(F)(F)C(F)F,inactive,–
OC(O)C(F)(F)C(F)(F)F,inactive,–
COC(F)(C(F)F)C(F)(F)F (stereo unspecified),inactive,–
Cc1ccc(O)c(-n2nc3ccccc3n2)c1,inactive,–
CCN=C1C=CC(=C(c2ccc(N(CC)CC)cc2)c2ccc(N(CC)CC)cc2)c2ccccc21,–,3.19 µM (active) and 3.16 µM (active)
NC(=O)C(F)(F)C(F)(F)C(F)(F)C(F)(F)C(F)(F)C(F)(F)C(F)(F)F,inactive,–
FC(F)(F)C(F)(F)C(F)(F)C(F)(F)C(F)(F)C(F)(F)C(F)(F)CCI,inactive,–
Cc1ccc(S(=O)(=O)C(I)I)cc1,–,3.07 µM (active)
OCCCC(F)(F)C(F)(F)C(F)(F)C(F)(F)C(F)(F)C(F)(F)C(F)(F)C(F)(F)F,–,12.8 µM (active) and 11.7 µM (active)
NC(=O)C(F)(F)C(F)(F)C(F)(F)C(F)(F)C(N)=O,inactive,–
O=C(O)CCC(F)(F)C(F)(F)C(F)(F)F,inactive,–
